High-throughput results from PubChem.
Only a selection was taken, and hits are over-represented in it overall.
Tg IFNy HTS = T. gondii growth inhibition under IFN-gamma; Toxoplasma gondii growth in IFN-gamma-treated host cells; active compounds read low; activity change, negative = inhibition, % (test concentration not listed); 69,000 compounds, 3.8% hits; AID 1259416; in the data active = activity change below about -70%, passing the limit was not always enough;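 note: host cells are HeLa cells infected with Toxoplasma gondii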
Numbers without * were called inactive; i = inactive; ! = repeats disagree.

SMILES	Tg IFNy HTS
O=C(Nc1ccccc1F)c1cc2cccnc2n(Cc2ccc(F)cc2)c1=O	-12
COc1ccc2c(CN3CCC(CN)C3)cn(C)c2c1 (stereo not drawn)	17
N#CC(C#N)=Cc1ccc(O)c(O)c1	0
Cc1ccc2c(CCN)c(C)n(C)c2c1	0
O=C(c1ccc2ccccc2c1)C12CN3CN(CN(C3)C1)C2	4
Fc1cc(F)c2c(c1)[C@H]1C=CC[C@H]1C(c1cccnc1)N2 (stereo partly drawn)	-74*
O=C(Nc1cc(F)ccc1F)c1c(O)c2cccnc2n(Cc2ccccc2)c1=O	164
Cc1ccc(NC(=O)c2cc3cccnc3n(Cc3ccc(F)cc3)c2=O)cc1	85
CCn1ncnc1CN1CCC2(CCCNC2)C1 (stereo not drawn)	41
CC(=O)O[C@H]1C(=O)[C@@]2(C)C([C@H](OC(=O)c3ccccc3)[C@]3(O)C[C@H](O)C(C)=C1C3(C)C)[C@]1(OC(C)=O)CO[C@@H]1C[C@@H]2O (stereo partly drawn)	-74*
CN1CC[C@@]2(C[C@@H](NS(=O)(=O)C3CC3)CCO2)C1	-56
CC(C)(C)c1cc(C=C(C#N)C#N)cc(C(C)(C)C)c1O	-80*
CO[C@@H]1C(O)[C@H](O[C@H]2CC[C@@]3(C=O)[C@H](CC[C@@H]4[C@@H]3CC[C@]3(C)[C@@H](C5=CC(=O)OC5)CC[C@]43O)C2)OC(C)[C@@H]1O (stereo partly drawn)	-75*
O=C(Nc1ccc(F)c(F)c1)c1c(O)c2cccnc2n(Cc2ccccc2)c1=O	-58
O=C(Nc1ccccc1Cl)c1cc2cccnc2n(Cc2ccc(F)cc2)c1=O	46
Cc1cc(C)c(NC(=O)c2cc3cccnc3n(Cc3ccc(F)cc3)c2=O)c(C)c1	-78*
Cc1nccc([C@H]2C[C@@H]3CCN(Cc4cnn(C)c4)C[C@@H]3O2)n1	35
COCCN1CCC2(CCCN(Cc3ccccn3)C2)C1=O (stereo not drawn)	5
C=CCN1CCN(Cc2csc(C)n2)Cc2cccnc21	67
COc1ccc2c(c1)C1(CCN(C(=O)c3scnc3C)CC1)CC2CC(=O)O (stereo not drawn)	-9
c1cncc(C2CCCN2)c1 (stereo not drawn)	13
Cn1cc(CN2CC[C@H]3[C@@H]2CCN3C(=O)Cc2cccc(F)c2)cn1	-6
C[C@@H]1O[C@@H](O[C@@H]2C[C@@H](O)[C@]3(CO)[C@H]4[C@H](O)C[C@]5(C)[C@@H](C6=CC(=O)OC6)CC[C@]5(O)[C@@H]4CC[C@]3(O)C2)[C@H](O)[C@H](O)[C@H]1O	-81*
O=C(Nc1ccc(F)cc1)c1cc2cccnc2n(Cc2ccccc2)c1=O	91
CCN(CC)C(C)C(=O)c1ccccc1 (stereo not drawn)	21
SMILES	Tg IFNy HTS
O=C(Nc1ccc2c(c1)OCO2)c1c(O)c2cccnc2n(Cc2ccccc2)c1=O	113
CN1CCc2c(COCC(=O)N3CCCC3)cncc2C1	0
O=C(NCc1ccccc1F)c1c(O)c2cccnc2n(Cc2ccccc2)c1=O	-112*
O=C(Nc1ccc(Br)cc1F)c1cc2cccnc2n(Cc2ccccc2)c1=O	108
O=C(Nc1ccccc1)C12CCNCC1C2 (stereo not drawn)	40
Cc1ccc(NC(=O)c2cc3cccnc3n(Cc3ccc(F)cc3)c2=O)c(C)c1	-9
Cc1nc(N)nc(C)c1CC(=O)N1CC[C@@H]2CC[C@H](C1)N2C	-7
NC1CCN(c2cccnc2)C1 (stereo not drawn)	13
O=C(Nc1cccc(F)c1)c1c(O)c2cccnc2n(Cc2ccccc2)c1=O	107
c1nc(N2CCOCC2)nc2c1COCC21CCN(CC2CC2)C1 (stereo not drawn)	-7
CCN(CC)c1ccc(NC(=O)c2cc3cccnc3n(Cc3ccc(F)cc3)c2=O)c(C)c1	216
Cc1ccc(NC(=O)c2c(O)c3cccnc3n(Cc3ccccc3)c2=O)c(F)c1	138
CC(=O)[O][Hg][c]1ccccc1	-72*
O=C(NCCc1ccccc1)c1cc2cccnc2n(Cc2ccccc2)c1=O	29
Cc1nnc2ccc(-c3cccc(C(F)(F)F)c3)nn12	-80*
CCCN(CCC)C1CCc2cccc(O)c2C1 (stereo not drawn)	16
c1cncc(OC[C@@H]2CCC[C@]23CN(Cc2ccco2)CCO3)c1	-10
COc1ccc(CNC(=O)c2cc3cccnc3n(Cc3ccc(F)cc3)c2=O)cc1	-43
CCN1CCN(C(=O)Cc2ccc(Nc3ncc(F)c(Nc4ccc(C(=O)Nc5ccccc5Cl)cc4)n3)cc2)CC1	-73*
Cc1noc(C)c1CN1CCCC2(CN(CC(=O)O)CCO2)C1 (stereo not drawn)	0
COc1ccc(NC(=O)c2cc3cccnc3n(Cc3ccc(F)cc3)c2=O)cc1OC	24
Fc1cccnc1O[C@@H]1CC[C@@H]2[C@@H]1OCCN2CC1CCOCC1	-64
CC(=O)O[C@H]1C[C@@H](OC(C)=O)C(C)(C)C2C[C@@H](OC(C)=O)[C@]3(C)C(CC[C@@]4(C)[C@H](c5ccoc5)C(=O)[C@H]5O[C@]543)[C@]21C (stereo partly drawn)	15
CNC(=O)C[C@H]1COC[C@@H]2CN(Cc3cc(C)on3)C[C@@H]12	2
COCCN1CCOCC2(CCCN(C(=O)c3cccnc3)C2)C1 (stereo not drawn)	-16
SMILES	Tg IFNy HTS
C=CCN1CC[C@H]2[C@@H]1CCN2C(=O)c1cc(C)on1	19
O=C(NCCC1=CCCCC1)c1cc2cccnc2n(Cc2ccc(Cl)cc2)c1=O	-16
Cc1ccc(CN2CCN3CC(OCc4ccccn4)CC3C2)s1 (stereo not drawn)	2
CNC(=O)[C@H]1CC2CN(C(=O)c3ccno3)CC2N1C(C)C (stereo partly drawn)	4
CCC1/C=C/C=C/C[C@H](C)[C@@H](O)[C@](C)(O)C(=O)[C@@H](C)[C@H](O)[C@@H](C)C(=O)[C@H](C)[C@@H](O)[C@H](C)/C=C/C(=O)OC2[C@@H](C)C(CC1)OC1(CC[C@@H](C)C(C[C@H](C)O)O1)[C@@H]2C (stereo partly drawn)	-60
O=C(c1cscn1)N1CCC2(CN(Cc3cccnc3)C2)C1	-1
Cc1ccc(CNC(=O)c2cc3cccnc3n(Cc3ccc(Cl)cc3)c2=O)cc1	30
COc1cc(N2CCCC3(CCN(CC(C)C)C3)C2)ncn1 (stereo not drawn)	23
O=C(Nc1ccc(OC(F)(F)F)cc1)c1cc2cccnc2n(Cc2ccccc2)c1=O	120
COc1ccc(CNC(=O)c2cc3cccnc3n(Cc3ccccc3)c2=O)cc1	-74*
O=C(NCc1cccnc1)c1cc2cccnc2n(Cc2ccccc2)c1=O	38
CC(CCc1ccccc1)NC(=O)c1cc2cccnc2n(Cc2ccccc2)c1=O (stereo not drawn)	-29
COCc1cncc2c1CCN(CC(C)C)C2	-2
CCC1CN(Cc2ccc(Cl)cc2F)CCN1C(C)C (stereo not drawn)	11
O=C(Cn1cc(C(F)(F)F)ccc1=O)N1CCC2(CCCNC2)C1 (stereo not drawn)	51
Cc1c(Cl)cccc1NC(=O)c1cc2cccnc2n(Cc2ccccc2)c1=O	4
CCCCNC(=O)c1cc2cccnc2n(Cc2ccccc2)c1=O	-6
COc1ccc(CCNC(=O)c2cc3cccnc3n(Cc3ccc(Cl)cc3)c2=O)cc1OC	-10
C[C@]12CC[C@H]3[C@@H](CC[C@]4(O)C[C@@H](O)CC[C@]34C=O)[C@@]1(O)CC[C@@H]2C1=CC(=O)OC1	-63
O=C(NC(=S)Nc1cc(C(F)(F)F)cc(C(F)(F)F)c1)Oc1ccccc1	-98*
CNC(=O)Oc1c(Cl)cc(Cl)cc1Cl	20
c1ccc(COC[C@@H]2CCC3C(CCN3Cc3ccoc3)O2)nc1 (stereo partly drawn)	-3
Oc1ccc2c3c1O[C@H]1c4[nH]c5c(c4C[C@@]4(O)[C@@H](C2)N(CC2CC2)CC[C@]314)C[C@@]1(O)[C@H]2Cc3ccc(O)c4c3[C@@]1(CCN2CC1CC1)[C@H]5O4	12
CCO[C@@H]1C[C@@H]2CN(C(=O)c3ccncc3)CCN2C1	25
O=C(Nc1ccc(F)cc1)c1c(O)c2cccnc2n(Cc2ccccc2)c1=O	255
COc1ccc(NC(=O)c2cc3cccnc3n(Cc3ccc(Cl)cc3)c2=O)cc1	i
